tested on: SGK; settings: concentration: 1 μM, replicates: in singlicate; n = 1
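Also: KINOMEscan kinase panel screen.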

SMILES | %Inh
NCCCC(NC(=O)c1cc(Br)c(-c2ccnc3[nH]ccc23)s1)c1ccccc1.O=C(O)C(F)(F)F.O=C(O)C(F)(F)F (stereo not shown) [GSK1287544] | 54%
CN(C)Cc1ccc(-c2ccc3c(Nc4ccc(Oc5ccccn5)cc4)ccnc3c2)o1 [GW567148] | 0%
Cn1cc(-c2ccc3c(c2)CCN3C(=O)Cc2cccc(Cl)c2)c2c(N)ncnc21 [GSK2606590] | 0%
O=c1[nH]cc(-c2ccc(N3CCOCC3)cc2)c2sc(-c3cn[nH]c3)cc12 [GSK2276055] | 0%
CN1CCN(Cc2cccc(-c3ccc4c(Nc5ccc(Oc6ccccc6)cc5)ccnc4c3)c2)CC1 [GW578342] | 7%
COc1cccc(-c2ccc3c(NC(=O)C4CC4)n[nH]c3n2)c1 [SB-710903] | 19%

tested on: SIK2; settings: concentration: 1 μM, replicates: in singlicate; n = 1

SMILES | %Inh
Cc1cccc(Nc2nc(N[C@H]3CCNC3)ncc2C(N)=O)c1.Cl [GSK2197149] | 30%
O=C(Nc1ccccc1F)NC1CCN(c2ccnc(Nc3ccc(F)cc3)n2)CC1 [GSK1379800] | 0%
CN(C)S(=O)(=O)c1cc(-c2ccc3nccc(-c4cccc(S(N)(=O)=O)c4)c3c2)cnc1N [GSK1669921] | 10%
COc1ccc(CNC(=O)NC2CCN(c3ccnc(Nc4ccc(F)cc4)n3)CC2)cc1 [GSK1379788] | 0%
Cl.Cl.NCC(C(=O)Nc1cc(Br)c(-c2ccnc3[nH]ccc23)s1)c1ccccc1 (stereo not shown) [GSK1269851] | 0%
COC(=O)Nc1nc2ccc(Oc3ccc(NC(=O)Nc4cc(C(F)(F)F)ccc4F)cc3)cc2n1C.Cl [GW692089] | 0%
Nc1ncc(-c2cccnc2)c2scc(-c3ccc4c(c3)CCN4C(=O)Cc3ccccc3)c12 [GSK683281] | 4%
Cc1ccc(C(=O)Nc2ccc(Nc3ccnc4cc(-c5nccs5)ccc34)cc2O)cc1.Cl [GW494702] | 5%
Cn1cc(-c2[nH]c3cc(NC(=O)[C@H](N)C4CCCCC4)cc4c3c2C=NNC4=O)cn1 | 95.2%
CCc1ccc(-c2ccc3c(c2)-c2c(cnn2C)S(=O)(=O)N3C)cc1 | 4%
Nc1ncc(-c2ccc3nccc(-c4ccncc4)c3c2)cc1S(=O)(=O)N1CCOCC1 [GSK1627798] | 0%
O=C(Nc1n[nH]c2nc(-c3ccc(O)cc3)ccc12)C1CC1 [SB-710363] | 0%
O=C(O)C(F)(F)F.O=C(O)C(F)(F)F.O=c1[nH]ccc2nc(N[C@@H]3CCCNC3)nc(Nc3ccc(S(=O)(=O)N4CCOCC4)cc3)c12 [GSK2177277] | 84%
COc1cccc(NC(=O)NC2CCN(c3ccnc(Nc4cc(OC)c(OC)c(OC)c4)n3)C2)c1 (stereo not shown) [GSK1379763] | 4%
CCS(=O)(=O)c1ccc(OC)c(Nc2nccc(-c3c(-c4cccc(NC(=O)c5c(F)cccc5F)c4)nn4ncccc34)n2)c1 [GSK326180] | 0%
COC(=O)Nc1nc2cc(Oc3ccc(NC(=O)Nc4cc(C(F)(F)F)ccc4F)cn3)ccc2[nH]1.Cl.Cl [GW681170] | 0%
COc1cc(Nc2nccc(N3CCC(NC(=O)Nc4cccc(C(C)=O)c4)C3)n2)cc(OC)c1OC (stereo not shown) [GSK1379753] | 0%
COc1cc(Nc2nccc(-c3c(-c4cccc(NC(=O)c5c(F)cccc5F)c4)nn4ccccc34)n2)cc(OC)c1OC [GSK323521] | 0%
Cl.Cl.NCC(NC(=O)c1cc(-c2ccccc2)c(-c2ccnc3[nH]ccc23)s1)c1ccccc1 (stereo not shown) [GSK1321561] | 0%

SMILES | %Inh
Cl.c1ccc(-c2ccc3c(Nc4ccc5[nH]ncc5c4)ccnc3c2)nc1 [GW440137] | 0%
CCn1c(-c2nonc2N)nc2c(C#CC(C)(C)O)ncc(OCCCCN)c21.O=C(O)C(F)(F)F.O=C(O)C(F)(F)F [GSK507274] | 5%
CN1CCN(CCCNc2nccc(-c3c(-c4ccc(F)cc4)nn4cc(C(F)(F)F)ccc34)n2)CC1 [GW621581] | 70%
Cl.Cl.NCC(NCc1ccc(-c2ccnc3[nH]ccc23)s1)c1ccccc1 (stereo not shown) [GSK1321565] | 0%
COc1cc(Nc2ncc3c(C)nc(-c4cc5ccccc5[nH]4)n3n2)cc(OC)c1OC [GW869516] | 29%
Nc1ncnc2c1nc(-c1ccccc1)n2-c1ccccc1 [SKF-97293] | 0%
O=C(Nc1cccc(-c2nn3ccccc3c2-c2ccnc(Nc3cccc(C(F)(F)F)c3)n2)c1)c1c(F)cccc1F [GSK292658] | 0%
CCCCc1nn2ncccc2c1-c1ccnc(Nc2ccc(N3CCN(C)CC3)cc2)n1 [GW684941] | 84%
Fc1ccc(-c2ncn(C3CCNCC3)c2-c2ccnc(Oc3ccc(-c4ccccc4)cc3)n2)cc1 [SB-245391] | 4%
FC(F)(F)c1ccc(/C=C/c2cncnc2Nc2ccc3[nH]c(Cc4ccccc4)nc3c2)cc1 [GW709199] | 4%
CC(=O)N1CCN(c2ccc(Nc3nccc(-c4sc(C(C)C)nc4-c4cccc(NS(=O)(=O)c5cccc(Cl)c5)c4)n3)cn2)CC1 [GSK1660437] | 89%
CC(=O)Nc1nc2cnc(Nc3cc(NC(=O)c4cccc(C5(C#N)CC5)c4Cl)ccc3C)nc2s1 | 6%
NCCCC(NC(=O)c1cc(Br)c(-c2ccnc3[nH]ccc23)s1)c1ccccc1.O=C(O)C(F)(F)F.O=C(O)C(F)(F)F (stereo not shown) [GSK1287544] | 0%
CN(C)Cc1ccc(-c2ccc3c(Nc4ccc(Oc5ccccn5)cc4)ccnc3c2)o1 [GW567148] | 79%
Cn1cc(-c2ccc3c(c2)CCN3C(=O)Cc2cccc(Cl)c2)c2c(N)ncnc21 [GSK2606590] | 0%
O=c1[nH]cc(-c2ccc(N3CCOCC3)cc2)c2sc(-c3cn[nH]c3)cc12 [GSK2276055] | 0%
CN1CCN(Cc2cccc(-c3ccc4c(Nc5ccc(Oc6ccccc6)cc5)ccnc4c3)c2)CC1 [GW578342] | 1%
COc1cccc(-c2ccc3c(NC(=O)C4CC4)n[nH]c3n2)c1 [SB-710903] | 0%

Reference: article PMC5540273 (PLoS ONE, 2017)
